# According to the supplement of paper PMC8728848:
# This is one part of a sample in which the strongest signals are shown more often than they occur.
# B1: Clec18A (Homo sapiens) (protein)
# chain: PFHTCDLRIDGDCFMVSSEADTYYRARMKCQRKGGVLAQIKRQKVQDILAFYLGRLETTNEVIDSDFETRNFWIGLTYKTAKDSFRWATGEHQAFTSFAFGQPDNHGFGNCVELQASAAFNWNDQRCKTRNRYICQ
# Legend:
# Assay in all cases: glycan array binding signal (z-score within array); higher = stronger binding
# Settings in all cases: glycan notation: IUPAC condensed, linker removed
# [1] = target: Fuc(a1-2)Gal
# In short: (§1)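 The Consortium for Functional Glycomics database supplied 3228 glycan arrays, of which those lacking an available protein sequence were dropped. The binding signal, a within-array Z-score, was averaged across arrays of the same protein sequence and across linkers. Negative scores can be read as non-binding.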
# [2] = target: Fuc(a1-2)Gal(b1-4)GlcNAc(b1-3)GalNAc
# In short: as §1
# [3] = target: Fuc(a1-2)Gal(b1-4)[Fuc(a1-3)]GlcNAc
# In short: as §1
# [4] = target: Fuc(a1-2)[Gal(a1-3)]Gal(b1-3)GlcNAc(b1-6)GalNAc
# In short: as §1
# [5] = target: Fuc(a1-2)[GalNAc(a1-3)]Gal(b1-3)GlcNAc(b1-2)Man(a1-3)[Fuc(a1-2)[GalNAc(a1-3)]Gal(b1-3)GlcNAc(b1-2)Man(a1-6)]Man(b1-4)GlcNAc(b1-4)GlcNAc
# In short: as §1
# [6] = target: Fuc(a1-2)[GalNAc(a1-3)]Gal(b1-4)GlcNAc(b1-2)Man(a1-3)[Fuc(a1-2)[GalNAc(a1-3)]Gal(b1-4)GlcNAc(b1-2)Man(a1-6)]Man(b1-4)GlcNAc(b1-4)GlcNAc
# In short: as §1
# [7] = target: Fuc(a1-2)[GalNAc(a1-3)]Gal(b1-4)GlcNAc(b1-3)Gal(b1-4)GlcNAc(b1-3)Gal(b1-4)GlcNAc
# In short: as §1
# [8] = target: Fuc(a1-2)[GalNAc(a1-3)]Gal(b1-4)[Fuc(a1-3)]GlcNAc
# In short: as §1
# [9] = target: Fuc(a1-3)GlcNAc
# In short: as §1
# [10] = target: Fuc(a1-3)[Gal(b1-4)]GlcNAc(b1-3)GalNAc
# In short: as §1
# [11] = target: Fuc(a1-3)[Gal3S(b1-4)]GlcNAc
# In short: as §1
# [12] = target: Fuc(a1-3)[GalNAc(b1-4)]GlcNAc
# In short: as §1
# [13] = target: Gal(a1-3)Gal(b1-3)GlcNAc(b1-3)GalNAc
# In short: as §1
# [14] = target: Gal(a1-3)[Gal(a1-4)]Gal(b1-4)GlcNAc
# In short: as §1
# [15] = target: Gal(b1-3)Gal
# In short: as §1
# [16] = target: Gal(b1-3)GlcNAc(b1-2)Man
# In short: as §1
# [17] = target: Gal(b1-3)GlcNAc(b1-2)Man(a1-3)[Gal(b1-3)GlcNAc(b1-2)Man(a1-6)]Man(b1-4)GlcNAc(b1-4)GlcNAc
# In short: as §1
# [18] = target: Gal(b1-3)GlcNAc(b1-3)Gal(b1-3)GlcNAc
# In short: as §1
# [19] = target: Gal(b1-3)[Fuc(a1-4)]GlcNAc(b1-3)Gal(b1-3)[Fuc(a1-4)]GlcNAc
# In short: as §1
# [20] = target: Gal(b1-4)GlcNAc(b1-2)Man(a1-3)[Gal(b1-4)GlcNAc(b1-2)Man(a1-6)]Man(b1-4)GlcNAc(b1-4)GlcNAc
# In short: as §1
# [21] = target: Gal(b1-4)GlcNAc(b1-2)[Gal(b1-4)GlcNAc(b1-6)]Man(a1-6)[Gal(b1-4)GlcNAc(b1-2)Man(a1-3)]Man(b1-4)GlcNAc(b1-4)[Fuc(a1-6)]GlcNAc
# In short: as §1
# [22] = target: Gal(b1-4)GlcNAc(b1-3)Gal(b1-4)GlcNAc
# In short: as §1
# [23] = target: Gal(b1-4)GlcNAc(b1-3)Gal(b1-4)GlcNAc(b1-3)Gal(b1-4)GlcNAc
# In short: as §1
# [24] = target: Gal(b1-4)GlcNAc(b1-3)Gal(b1-4)GlcNAc(b1-3)Gal(b1-4)GlcNAc(b1-2)[Gal(b1-4)GlcNAc(b1-3)Gal(b1-4)GlcNAc(b1-3)Gal(b1-4)GlcNAc(b1-6)]Man(a1-6)[Gal(b1-4)GlcNAc(b1-3)Gal(b1-4)GlcNAc(b1-3)Gal(b1-4)GlcNAc(b1-2)Man(a1-3)]Man(b1-4)GlcNAc(b1-4)[Fuc(a1-6)]GlcNAc
# In short: as §1
# [25] = target: Gal(b1-4)GlcNAc(b1-3)Gal(b1-4)GlcNAc(b1-3)Gal(b1-4)GlcNAc(b1-3)Gal(b1-4)GlcNAc(b1-3)Gal(b1-4)GlcNAc(b1-2)Man(a1-3)[Gal(b1-4)GlcNAc(b1-3)Gal(b1-4)GlcNAc(b1-3)Gal(b1-4)GlcNAc(b1-3)Gal(b1-4)GlcNAc(b1-3)Gal(b1-4)GlcNAc(b1-2)Man(a1-6)]Man(b1-4)GlcNAc(b1-4)GlcNAc
# In short: as §1
# [26] = target: Gal(b1-4)GlcNAc(b1-3)[Gal(b1-4)GlcNAc(b1-6)]Gal(b1-4)GlcNAc
# In short: as §1
# [27] = target: Gal(b1-4)GlcNAc6P
# In short: as §1
# [28] = target: Gal(b1-6)Gal
# In short: as §1
# [29] = target: Gal6S(b1-3)GlcNAc
# In short: as §1
# [30] = target: Gal6S(b1-3)GlcNAc6S
# In short: as §1
# [31] = target: Glc(a1-6)Glc(a1-6)Glc
# In short: as §1
# [32] = target: GlcA(b1-6)Gal
# In short: as §1
# [33] = target: GlcA3S(b1-3)Gal(b1-4)GlcNAc(b1-2)Man
# In short: as §1
# [34] = target: GlcNAc(b1-2)Man(a1-3)[GlcNAc(b1-2)Man(a1-6)]Man(b1-4)GlcNAc(b1-4)[Fuc(a1-6)]GlcNAc
# In short: as §1
# [35] = target: GlcNAc(b1-2)[GlcNAc(b1-4)]Man(a1-3)[GlcNAc(b1-2)Man(a1-6)]Man(b1-4)GlcNAc(b1-4)GlcNAc
# In short: as §1
# [36] = target: GlcNAc(b1-3)[GlcNAc(b1-6)]Gal(b1-4)GlcNAc
# In short: as §1
# [37] = target: GlcNAc(b1-3)[GlcNAc(b1-6)]GalNAc
# In short: as §1
# [38] = target: GlcNAc(b1-6)GalNAc
# In short: as §1
# [39] = target: Neu5Ac(a2-3)Gal(b1-3)GalNAc(b1-3)Gal(a1-4)Gal(b1-4)Glc
# In short: as §1
# [40] = target: Neu5Ac(a2-3)Gal(b1-3)GlcNAc(b1-2)Man
# In short: as §1
# [41] = target: Neu5Ac(a2-3)Gal(b1-4)GlcNAc(b1-2)Man(a1-3)[Neu5Ac(a2-6)Gal(b1-4)GlcNAc(b1-2)Man(a1-6)]Man(b1-4)GlcNAc(b1-4)GlcNAc
# In short: as §1
# [42] = target: Neu5Ac(a2-3)Gal(b1-4)GlcNAc(b1-2)[Neu5Ac(a2-3)Gal(b1-4)GlcNAc(b1-4)]Man(a1-3)[GlcNAc(b1-4)][Neu5Ac(a2-3)Gal(b1-4)GlcNAc(b1-2)[Neu5Ac(a2-3)Gal(b1-4)GlcNAc(b1-6)]Man(a1-6)]Man(b1-4)GlcNAc(b1-4)GlcNAc
# In short: as §1
# [43] = target: Neu5Ac(a2-3)Gal(b1-4)GlcNAc(b1-2)[Neu5Ac(a2-3)Gal(b1-4)GlcNAc(b1-4)]Man(a1-3)[GlcNAc(b1-4)][Neu5Ac(a2-3)Gal(b1-4)GlcNAc(b1-4)Man(a1-6)]Man(b1-4)GlcNAc(b1-4)GlcNAc
# In short: as §1
# [44] = target: Neu5Ac(a2-3)Gal(b1-4)GlcNAc(b1-3)Gal(b1-4)[Fuc(a1-3)]GlcNAc
# In short: as §1
# [45] = target: Neu5Ac(a2-6)Gal(b1-4)GlcNAc(b1-3)Gal(b1-3)GlcNAc
# In short: as §1
# [46] = target: Neu5Ac(a2-6)Gal(b1-4)GlcNAc(b1-3)Gal(b1-4)GlcNAc(b1-2)Man(a1-3)[Neu5Ac(a2-6)Gal(b1-4)GlcNAc(b1-3)Gal(b1-4)GlcNAc(b1-2)Man(a1-6)]GalNAc
# In short: as §1
# [47] = target: Neu5Ac(a2-6)Gal(b1-4)GlcNAc(b1-3)Gal(b1-4)GlcNAc(b1-6)[Gal(b1-3)]GalNAc
# In short: as §1
# [48] = target: Neu5Ac(a2-6)Gal(b1-4)GlcNAc(b1-3)[Neu5Ac(a2-6)Gal(b1-4)GlcNAc(b1-6)]GalNAc
# In short: as §1
# [49] = target: Neu5Ac(a2-6)Gal(b1-4)GlcNAc(b1-6)[Gal(b1-3)]GalNAc
# In short: as §1
# [50] = target: Neu5Ac(a2-8)Neu5Ac(a2-3)[GalNAc(b1-4)]Gal(b1-4)Glc
# In short: as §1
# [51] = target: Neu5Ac(b2-6)Gal(b1-4)GlcNAc
# In short: as §1
binder,measurement,setting,value
B1,glycan array binding signal (z-score),[1],-0.536
same,glycan array binding signal (z-score),[2],-0.366
same,glycan array binding signal (z-score),[3],-0.32
same,glycan array binding signal (z-score),[4],1.74
same,glycan array binding signal (z-score),[5],-0.538
same,glycan array binding signal (z-score),[6],4.62
same,glycan array binding signal (z-score),[7],-0.814
same,glycan array binding signal (z-score),[8],-0.083
same,glycan array binding signal (z-score),[9],-0.783
same,glycan array binding signal (z-score),[10],-0.458
same,glycan array binding signal (z-score),[11],0.178
same,glycan array binding signal (z-score),[12],0.38
same,glycan array binding signal (z-score),[13],-0.324
same,glycan array binding signal (z-score),[14],2.29
same,glycan array binding signal (z-score),[15],-0.801
same,glycan array binding signal (z-score),[16],-0.886
same,glycan array binding signal (z-score),[17],0.56
same,glycan array binding signal (z-score),[18],4.51
same,glycan array binding signal (z-score),[19],0.734
same,glycan array binding signal (z-score),[20],1.15
same,glycan array binding signal (z-score),[21],3.1
same,glycan array binding signal (z-score),[22],3.23
same,glycan array binding signal (z-score),[23],0.45
same,glycan array binding signal (z-score),[24],3.83
same,glycan array binding signal (z-score),[25],0.263
same,glycan array binding signal (z-score),[26],0.596
same,glycan array binding signal (z-score),[27],0.093
same,glycan array binding signal (z-score),[28],3
same,glycan array binding signal (z-score),[29],3.79
same,glycan array binding signal (z-score),[30],-0.347
same,glycan array binding signal (z-score),[31],-0.771
same,glycan array binding signal (z-score),[32],8.1
same,glycan array binding signal (z-score),[33],-0.619
same,glycan array binding signal (z-score),[34],-0.289
same,glycan array binding signal (z-score),[35],-0.935
same,glycan array binding signal (z-score),[36],-0.673
same,glycan array binding signal (z-score),[37],-0.327
same,glycan array binding signal (z-score),[38],0.314
same,glycan array binding signal (z-score),[39],2.87
same,glycan array binding signal (z-score),[40],1.04
same,glycan array binding signal (z-score),[41],-0.398
same,glycan array binding signal (z-score),[42],-0.652
same,glycan array binding signal (z-score),[43],-0.566
same,glycan array binding signal (z-score),[44],-0.342
same,glycan array binding signal (z-score),[45],-0.391
same,glycan array binding signal (z-score),[46],-0.045
same,glycan array binding signal (z-score),[47],0.884
same,glycan array binding signal (z-score),[48],3.01
same,glycan array binding signal (z-score),[49],1.17
same,glycan array binding signal (z-score),[50],4.6
same,glycan array binding signal (z-score),[51],0.965
